From PubChem BioAssay
Calls of active or inactive are those of the source.

Assays:
[1] = target: Albumin (Bos taurus) (UniProt P02769); experiment: compounds binding labelled BSA control protein – biochemical, small-molecule microarray, Alexa647 label, 635/667 nm fluorescence, artefact control for SMM control protein annotation, profiling panel (AID 1118); details: BSA-A647 binding, fluorescence 635 nm, higher = more signal;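 further: score merges 667 nm emission intensity and signal-to-noise per printed compound spot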
[2] = probe aXIP binding to arrayed compounds – biochemical, NeuroSMM set, 635/667 nm fluorescence, primary screen (AID 1119); details: small-molecule microarray, higher = more signal, called active from +8 up or from −8 down;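 further: probe is the protein aXip251-270 applied at 1 µg/mL to compound-printed slides; binding of probe to printed compounds measured as 667 nm fluorescence plus signal to noise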
[3] = probe aNOTCH3 binding on compound microarray – biochemical, small-molecule microarray, 635/667 nm fluorescence, primary screen (AID 1120); details: higher = more signal;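 further: probe is a biotin-tagged antibody raised against NOTCH3 rather than NOTCH3 protein; score merges spot fluorescence near 667 nm with spot signal to noise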
[4] = probe aNOTCH2 binding on compound microarray – biochemical, small-molecule microarray, 635/667 nm fluorescence, primary screen (AID 1121); details: higher = more signal;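 further: score merges feature fluorescence read at 667 nm with its signal to noise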
[5] = target: Carbonic anhydrase 2 (Homo sapiens) (UniProt P00918); experiment: compounds binding carbonic anhydrase 2 – biochemical, small-molecule microarray, Alexa647-labelled CAII, profiling panel (AID 1122); details: CAII-A647 binding fluorescence, higher = more signal
[6] = COS7 lysate on small-molecule microarray, probe aHis, 635 nm (AID 1123); details: COS7 cell lysate, fluorescence, higher = more signal;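 further: z-score combines 667nm fluorescence intensity with signal-to-noise per printed compound spot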
[7] = probe aLAP1 signal on lysate-treated microarray – cell lysate, small-molecule microarray, COS7 lysate, primary screen (AID 1124); details: probe aLAP1, fluorescence, higher = more signal;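 further: lysate comes from COS7 cells expressing LAP1 and is applied at 0.3 µg/mL; score merges spot fluorescence near 667 nm with signal-to-noise over triplicate slides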
[8] = system: Sam68 (KHDRBS1); experiment: compounds binding KHDRBS1 protein – biochemical, small-molecule microarray, 635 nm fluorescence, primary screen (AID 1125); details: higher = more signal;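 further: score merges 667 nm channel intensity with signal to noise over triplicate slides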
[9] = system: Chordin-like protein 2 (CHRDL2); experiment: compounds binding chordin-like 2 – biochemical, small-molecule microarray, 635 nm fluorescence, primary screen (AID 1126); details: fluorescence 635 nm, higher = more signal;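 further: printed compound slides probed with Chrdl2 protein at 4 µg/mL for 1 h at 4 C; score merges 667 nm emission intensity with signal to noise over three replicate slides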
[10] = target: Concanavalin-A (Canavalia ensiformis) (UniProt P02866); experiment: compounds binding concanavalin A lectin – biochemical, small-molecule microarray, Alexa647 label, 635 nm, artefact control for SMM control protein annotation, primary screen (AID 1127); details: ConA-A647 binding fluorescence, higher = more signal;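 further: z combines 667 nm emission intensity with signal-to-noise across three replicate slides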
[11] = compounds binding Alexa647 anti-His antibody – biochemical, small-molecule microarray, 635 nm fluorescence, artefact control for SMM control protein annotation, primary screen (AID 1128); details: higher = more signal;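 further: score merges feature fluorescence with signal-to-noise for each printed compound spot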
[12] = system: Human papillomavirus type 1a E7 protein (residues 1-88); experiment: HPV1a E7 small-molecule binders, primary screen, biochemical, small-molecule microarray, residues 1-88, 635 nm (AID 1129); details: small-molecule microarray binding, fluorescence 635 nm; higher = more signal
[13] = target: Focal adhesion kinase 1 (Homo sapiens) (UniProt Q05397); experiment: PTK2 protein binding on printed compound slides – biochemical, small-molecule microarray, 635/667 nm fluorescence, BSA, DTT, primary screen (AID 1130); details: 635 nm fluorescence, higher = more signal;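 further: composite of spot emission at 667 nm and signal to noise over triplicate slides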
[14] = system: Fibrinogen (Alexa647-labelled); experiment: Alexa647-fibrinogen binding to printed small molecules – biochemical, small-molecule microarray, 635/667 nm fluorescence, artefact control for SMM control-protein annotation, profiling panel (AID 1131); details: fibrinogen-A647 binding fluorescence, higher = more signal;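 further: z-score merges 667 nm fluorescence with per-spot signal-to-noise over triplicate slides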
[15] = target: Follistatin (Homo sapiens) (UniProt P19883); experiment: FST protein binding to printed compounds – biochemical, small-molecule microarray, 635/667 nm fluorescence, primary screen (AID 1132); details: 635 nm fluorescence, higher = more signal
[16] = target: Fibroblast growth factor 2 (Homo sapiens) (UniProt P09038); experiment: basic fibroblast growth factor binding to printed compounds – biochemical, small-molecule microarray, 635/667 nm fluorescence, primary screen (AID 1133); details: FGF2, fluorescence 635/667, higher = more signal
[17] = JC-1 mitochondrial potential readout, lung cancer cells – cell-based, A549, JC-1 fluorescence, basal, 24 h, 100 nL, profiling panel (AID 1138); details: higher = more signal;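 further: A549 lung adenocarcinoma cells under basal conditions with no added stimulus; test concentration not given here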
[18] = system: Lefty1; experiment: Lefty1 protein binding to printed compounds – biochemical, small-molecule microarray, 635/667 nm fluorescence, primary screen (AID 1139); details: fluorescence 635/667, higher = more signal
[19] = system: wheat germ agglutinin (Triticum aestivum), Alexa647-labelled; experiment: Alexa647-WGA lectin binding to printed small molecules – biochemical, small-molecule microarray, 635/667 nm fluorescence, artefact control for SMM control-protein annotation, profiling panel (AID 1140); details: WGA-A647 binding, 635 nm fluorescence, higher = more signal;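 further: score merges 667 nm feature emission with signal to noise over triplicate slides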
[20] = target: Luciferin 4-monooxygenase (Photinus pyralis) (UniProt P08659); experiment: inhibition of purified Photinus pyralis luciferase – biochemical, luminescence, purified enzyme, 2006 set, primary screen (AID 1141); details: purified firefly luciferase, SteadyGlo luminescence, 30 min; higher = more signal, called active from +8 up or from −8 down;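 further: cell-free assay with purified firefly luciferase at 100 ng per well in PBS; test concentration not given here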
Sequence of Luciferin 4-monooxygenase (Photinus pyralis) (P08659 whole entry, looked up): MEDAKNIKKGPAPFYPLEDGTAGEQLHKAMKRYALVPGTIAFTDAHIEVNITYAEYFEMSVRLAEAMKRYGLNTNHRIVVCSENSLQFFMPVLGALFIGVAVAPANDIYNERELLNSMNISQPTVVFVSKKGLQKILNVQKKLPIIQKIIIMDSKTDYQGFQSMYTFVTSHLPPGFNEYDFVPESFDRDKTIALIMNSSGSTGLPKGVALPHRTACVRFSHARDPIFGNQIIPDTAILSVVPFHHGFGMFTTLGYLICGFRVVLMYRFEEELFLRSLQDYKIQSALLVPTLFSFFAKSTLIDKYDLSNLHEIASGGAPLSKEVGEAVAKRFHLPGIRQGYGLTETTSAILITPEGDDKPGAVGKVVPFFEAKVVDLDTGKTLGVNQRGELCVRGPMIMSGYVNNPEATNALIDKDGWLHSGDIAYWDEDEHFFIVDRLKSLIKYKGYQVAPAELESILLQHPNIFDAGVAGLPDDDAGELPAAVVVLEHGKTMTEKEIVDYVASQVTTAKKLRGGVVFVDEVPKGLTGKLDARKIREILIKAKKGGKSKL

Sequence of Albumin (Bos taurus) (P02769 whole entry, looked up): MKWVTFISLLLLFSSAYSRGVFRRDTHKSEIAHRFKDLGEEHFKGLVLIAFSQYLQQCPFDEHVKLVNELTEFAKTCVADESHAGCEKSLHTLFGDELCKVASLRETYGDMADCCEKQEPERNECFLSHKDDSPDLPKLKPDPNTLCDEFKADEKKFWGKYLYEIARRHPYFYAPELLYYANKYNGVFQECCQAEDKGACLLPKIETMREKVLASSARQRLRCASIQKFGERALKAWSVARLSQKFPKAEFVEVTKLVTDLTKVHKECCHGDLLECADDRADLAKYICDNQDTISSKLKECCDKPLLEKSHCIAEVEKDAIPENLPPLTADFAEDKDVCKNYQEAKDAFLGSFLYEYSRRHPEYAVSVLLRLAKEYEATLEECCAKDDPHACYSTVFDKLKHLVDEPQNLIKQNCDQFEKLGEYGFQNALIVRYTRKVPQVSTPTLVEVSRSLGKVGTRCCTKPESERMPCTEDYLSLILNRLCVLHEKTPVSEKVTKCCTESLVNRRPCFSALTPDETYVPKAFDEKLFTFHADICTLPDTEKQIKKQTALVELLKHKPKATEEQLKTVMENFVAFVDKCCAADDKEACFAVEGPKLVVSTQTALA
Sequence of Fibroblast growth factor 2 (Homo sapiens) (P09038 whole entry, looked up): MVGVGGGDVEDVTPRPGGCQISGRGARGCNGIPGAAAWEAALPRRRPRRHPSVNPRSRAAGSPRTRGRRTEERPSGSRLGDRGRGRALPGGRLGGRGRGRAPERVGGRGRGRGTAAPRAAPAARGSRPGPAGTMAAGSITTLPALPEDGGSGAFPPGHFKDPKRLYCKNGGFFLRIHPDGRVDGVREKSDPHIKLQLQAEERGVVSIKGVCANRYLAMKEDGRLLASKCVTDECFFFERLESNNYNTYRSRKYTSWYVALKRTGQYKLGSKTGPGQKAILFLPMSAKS
Sequence of Follistatin (Homo sapiens) (P19883 whole entry, looked up): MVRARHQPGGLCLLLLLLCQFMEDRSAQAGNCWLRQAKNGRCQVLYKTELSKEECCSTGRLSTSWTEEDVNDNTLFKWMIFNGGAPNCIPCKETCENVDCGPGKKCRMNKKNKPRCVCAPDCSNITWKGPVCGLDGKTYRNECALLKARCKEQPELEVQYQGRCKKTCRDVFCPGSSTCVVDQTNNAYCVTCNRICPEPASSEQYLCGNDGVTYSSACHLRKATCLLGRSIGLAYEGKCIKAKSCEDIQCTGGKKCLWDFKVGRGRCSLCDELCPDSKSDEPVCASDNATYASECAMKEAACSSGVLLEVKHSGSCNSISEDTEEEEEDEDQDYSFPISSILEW
Sequence of Focal adhesion kinase 1 (Homo sapiens) (Q05397 whole entry, looked up): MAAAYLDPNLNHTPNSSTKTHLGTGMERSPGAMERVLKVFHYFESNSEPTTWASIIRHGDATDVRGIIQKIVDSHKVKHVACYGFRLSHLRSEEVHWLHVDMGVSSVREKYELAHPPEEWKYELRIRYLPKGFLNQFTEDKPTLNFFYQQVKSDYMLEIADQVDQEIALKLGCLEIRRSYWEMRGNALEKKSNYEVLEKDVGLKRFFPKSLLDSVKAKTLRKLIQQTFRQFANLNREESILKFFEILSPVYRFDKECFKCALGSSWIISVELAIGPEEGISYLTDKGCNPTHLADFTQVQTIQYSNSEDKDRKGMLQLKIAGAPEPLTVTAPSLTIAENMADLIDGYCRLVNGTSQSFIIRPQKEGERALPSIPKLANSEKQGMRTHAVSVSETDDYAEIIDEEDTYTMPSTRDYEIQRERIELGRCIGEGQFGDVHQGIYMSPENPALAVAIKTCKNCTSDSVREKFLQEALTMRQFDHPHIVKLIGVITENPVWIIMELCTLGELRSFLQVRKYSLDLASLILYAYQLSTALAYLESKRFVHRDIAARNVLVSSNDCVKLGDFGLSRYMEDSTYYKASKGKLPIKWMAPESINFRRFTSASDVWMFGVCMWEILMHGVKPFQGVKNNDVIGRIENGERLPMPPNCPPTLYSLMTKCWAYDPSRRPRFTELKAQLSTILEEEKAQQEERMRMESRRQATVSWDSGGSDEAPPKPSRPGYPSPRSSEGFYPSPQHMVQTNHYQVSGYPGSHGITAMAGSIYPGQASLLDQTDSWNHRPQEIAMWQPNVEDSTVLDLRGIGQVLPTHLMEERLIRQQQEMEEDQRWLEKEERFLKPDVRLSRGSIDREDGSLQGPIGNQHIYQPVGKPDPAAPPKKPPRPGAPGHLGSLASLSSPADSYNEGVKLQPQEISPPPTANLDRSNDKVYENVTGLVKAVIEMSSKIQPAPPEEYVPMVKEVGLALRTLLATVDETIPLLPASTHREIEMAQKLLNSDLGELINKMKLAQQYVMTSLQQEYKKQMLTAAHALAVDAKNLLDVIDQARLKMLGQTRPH
Sequence of Concanavalin-A (Canavalia ensiformis) (P02866 whole entry, looked up): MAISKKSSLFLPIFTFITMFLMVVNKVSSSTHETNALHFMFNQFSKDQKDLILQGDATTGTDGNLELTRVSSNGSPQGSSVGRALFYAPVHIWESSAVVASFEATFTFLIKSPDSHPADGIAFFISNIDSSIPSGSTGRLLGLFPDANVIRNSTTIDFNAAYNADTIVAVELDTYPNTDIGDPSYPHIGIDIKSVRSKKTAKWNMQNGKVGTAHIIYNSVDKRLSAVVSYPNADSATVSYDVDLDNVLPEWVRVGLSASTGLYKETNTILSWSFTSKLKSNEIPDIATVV

Row | SMILES | composite z-score [1] | composite Z-score [2] | composite z-score [3] | composite z-score [4] | composite z-score [5] | composite z-score [6] | composite z-score [7] | composite z-score [8] | composite z-score [9] | composite z-score [10] | composite z-score [11] | composite z-score [12] | composite z-score [13] | composite z-score [14] | composite z-score [15] | composite z-score [16] | z-score [17] | composite z-score [18] | composite z-score [19] | z-score [20]
1 | CCOC(=O)C[C@H]1[C@H](OC(=O)c2ccccc2-c2ccccc2)[C@@H](NC(=O)c2ccc3ccccc3n2)c2cc(OCCCO)ccc2N1C(=O)c1ccc2ccccc2n1 | 0.202 | -0.293 (inactive) | -0.0647 | -0.0626 | 0.0023 | 0.626 | -0.283 | 0.498 | 0.422 | 0.762 | 1.22 | 0.374 | 0.281 | 0.74 | 0.474 | 0.202 | 0.481 | 0.659 | 0.0363 | 0.761 (inactive)
2 | CN(C)CCCCNC(=O)[C@H]1C[C@H]2C(=O)N[C@@H](CCCCN(C)C)C(=O)N2[C@H]1c1cccc(OCCO)c1 | 0.418 | -1 (inactive) | 0.0691 | -0.237 | 0.18 | 2.21 | 0.518 | 1.31 | 1.39 | 1.14 | 1.1 | 0.603 | 0.29 | 0.877 | 1.3 | 1.23 | -0.0557 | 1.64 | 1.02 | 0.709 (inactive)
3 | COCCOC(=O)N1C(=O)[C@@]2(c3cc(C#CC4(O)CCCCCC4)ccc31)[C@H](C(N)=O)[C@H]1C(=O)O[C@H](c3ccccc3)[C@H](c3ccccc3)N1[C@@H]2c1ccc(O)cc1 | 0.21 | -0.014 (inactive) | 0.676 | -0.0349 | 0.181 | 1.27 | 0.298 | 1.12 | 0.47 | 0.866 | 1.28 | 1.17 | 0.124 | 0.329 | 1.32 | 0.869 | -0.317 | 0.754 | 0.547 | -1.4 (inactive)
4 | C=CCOC(=O)[C@@H]1[C@H]2C(=O)O[C@H](c3ccccc3)[C@H](c3ccccc3)N2[C@H](c2ccc(OCCOC(=O)[C@H]3C[C@H]4C(=O)N[C@@H](CCCCN(C)C)C(=O)N4[C@H]3c3cccc(OCCO)c3)cc2)[C@@]12C(=O)Nc1ccc(I)cc12 | -0.624 | 0.204 (inactive) | 0.194 | -0.14 | 0.507 | 1.64 | 0.168 | 1.25 | 0.798 | 1.15 | 2.94 | 1.17 | 0.319 | 0.758 | 1.48 | 1.59 | -0.717 | 1.49 | 0.768 | -0.517 (inactive)
5 | COc1cc(OC)c(C(O)C2C=CC3C(=O)N(c4ccccc4)C(=O)C3N2Nc2ccc(C#N)cc2)cc1Br (stereo not given) | 1.01 | 1.5 (inactive) | 0.334 | 0.401 | 0.849 | 2.49 | 1.41 | 1.15 | 0.355 | 1.04 | 1.36 | 1.02 | 0.707 | 0.674 | 1.22 | 0.217 | 0.658 | -0.129 | 1.13 | 0.289 (inactive)
6 | NCCCCCNC(=O)[C@@H]1C[C@@H]2C(=O)N[C@@H](CCCCN)C(=O)N2[C@@H]1c1cccc(OCCO)c1 | 0.104 | 0.416 (inactive) | -0.0168 | -0.0637 | -0.153 | 0.043 | 1.55 | 0.668 | 1.18 | -0.0079 | 2.33 | -0.0045 | -0.214 | 0.101 | 1.17 | 1.25 | 0.844 | 1.54 | 0.715 | 1.03 (inactive)
7 | COC(=O)[C@@]1(Cc2ccccc2)[C@H]2c3cc(C(=O)N4CCCC4)[nH]c3C[C@H]2CN1C(=O)c1ccccc1 | 0.5 | -0.37 (inactive) | 0.0203 | 0.111 | 0.722 | 3.51 | 0.341 | -1.81 | -0.782 | -1.15 | 0.886 | -0.0205 | 1.24 | 0.664 | -0.382 | -0.757 | 0.709 | -0.826 | -0.129 | 1.18 (inactive)
8 | CCOC(=O)C[C@H]1[C@H](OC(=O)c2ccc(C(=O)c3ccccc3)cc2)[C@@H](NC(=O)c2ccc3ccccc3c2)c2cc(OCCCO)ccc2N1C(=O)c1ccccc1 | 0.362 | 0.224 (inactive) | 0.0893 | 0.127 | 0.197 | 1.26 | 0.8 | 1.32 | -0.257 | 1.04 | 0.405 | 1.13 | 0.287 | 0.73 | 0.599 | 0.436 | 0.315 | 1.14 | 1.1 | -0.204 (inactive)
9 | COCCCNC(=O)[C@@H]1c2ccccc2C(=O)N(Cc2ccccc2C(F)(F)F)[C@H]1c1ccc(CO)cc1 | -1.34 | -0.0662 (inactive) | -0.186 | -0.131 | 0.389 | 1.19 | 0.216 | 0.433 | -0.781 | -0.264 | -0.175 | 0.569 | 0.278 | -0.873 | -0.211 | -0.372 | 2.81 | -0.295 | -0.488 | -1.26 (inactive)
10 | CCOC(=O)C1=CC[C@@H](c2ccc([N+](=O)[O-])cc2)N(S(=O)(=O)c2ccc(C)cc2)[C@H]1c1ccccc1 | 0.845 | 0.312 (inactive) | 0.233 | -0.0297 | 0.373 | 2.21 | 0.359 | 1.28 | 0.402 | 0.842 | 1.89 | 1.21 | 0.471 | 0.979 | 1.01 | 0.554 | 1.26 | 0.969 | 0.695 | 1.94 (inactive)
11 | CCOC(=O)C[C@H]1[C@H](OC(=O)c2ccc(-c3ccccc3)cc2)[C@@H](NC(=O)c2ccc3ccccc3n2)c2cc(OCCCO)ccc2N1C(=O)c1ccccc1 | 0.58 | -0.202 (inactive) | 0.0916 | -0.0613 | 0.14 | 0.554 | 0.0488 | 1.25 | 0.423 | 1.04 | 1.14 | 1 | 0.059 | 0.702 | 0.779 | 0.736 | -0.332 | 0.815 | 0.262 | 0.371 (inactive)
